# Records with an inconclusive call do not appear. Calls of active or inactive are those of the source. The calls were made as follows, unless noted: active = hit-call score of the fitted dose curve at least 0.9, where 1 is the maximum; inconclusive = response in the unintended direction; inactive = score below 0.9.
# How the values were obtained:
# [1] = system: SERPINA7 (gene 6906); experiment: CCTE_GLTED_hTBG: CCTE's human Thyroxine-binding Globulin (TBG) Inhibition Assay, Great Lakes Toxicology and Ecology Division (GLTED) Lab (AID 2284343);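 also: active chemicals lower fluorescence versus DMSO baseline by displacing probe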
# How it was run: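 Steps: combine TBG with chemical; incubate 2 hours so that disruptors release ANSA; record fluorescence (380 ex, 475 em). Loss of signal was fitted against DMSO controls.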
# [2] = CCTE_Mundy_HCI_iCellGluta_NOG_NeuronCount: CCTE's Neurite Outgrowth Assay in iCellGluta cells for Neuron Count, Mundy Lab (AID 2284340);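 also: cells fixed about 48 h after compound addition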
# How it was run: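 Neuron count read by automated high-content imaging of Hoechst 33342 and betaIII-tubulin/Alexa Fluor-488 labelling in human iPSC glutamatergic neurons. Activity fitted relative to DMSO.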
# [3] = CCTE_Mundy_HCI_iCellGluta_NOG_NeuriteCount: CCTE's Neurite Outgrowth Assay in iCellGluta cells for Neurite Count, Mundy Lab (AID 2284342);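 also: chemical exposure about 48 hours starting 2 hours after plating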
# [4] = CCTE_Deisenroth_H295R-HTRF_384WELL_ESTRADIOL: CCTE's H295R-HTRF Assay Evaluation of Estradiol Concentration, Deisenroth Lab (AID 2284361; active = hit-call score of the fitted dose curve at least 0.9, where 1 is the maximum; inactive = score below 0.9); conditions: actives raise or lower the signal
# How it was run: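 Estradiol secreted into medium by H295R adrenocortical cells, quantified by HTRF after 48 h dosing over a nine-point 0.001 - 100 uM final range; gain or loss versus DMSO. Parallel ATP-luminescence viability readout; n=5 experiments.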
# [5] = CCTE_Deisenroth_H295R-HTRF_384WELL_TESTOSTERONE: CCTE's H295R-HTRF Assay Evaluation of Testosterone Concentration, Deisenroth Lab (AID 2284373; active = hit-call score of the fitted dose curve at least 0.9, where 1 is the maximum; inactive = score below 0.9); conditions: actives raise or lower the signal
# How it was run: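 Secreted testosterone was quantified by HTRF immunoassay of medium from human adrenocortical H295R cells after 48 h chemical exposure at 0.001–100 uM final. Gain or loss was fitted against DMSO. ATP-based viability was read on matched wells, five experimental replicates.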
# [6] = CCTE_Deisenroth_H295R-HTRF_384WELL_CTOX: Cytotoxicity Assessment in CCTE's H295R-HTRF Assay, Deisenroth Lab (AID 2284380)
# How it was run: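 Luminescent ATP viability readout (CellTiter-Glo 2.0), multiplexed on plates used for hormone sampling, after 48 h chemical exposure. Human H295R cells; final concentrations 0.001–100 uM in nine steps, technical triplicates, five experiments; DMSO baseline.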
# [7] = CCTE_Padilla_ZF_Score.General: CCTE's 144 Hour Post-fertilization zebrafish Assay Score for General Malformation, Padilla Lab (AID 2284411; active = hit-call score of the fitted dose curve at least 0.9, where 1 is the maximum; inactive = score below 0.9)
# How it was run: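 Malformation, death and hatching were scored at 6 dpf by two blinded observers under a stereo microscope. Embryos were dosed singly from 6-8 hpf in sealed plates of 10% Hanks' at 26C and rinsed on 5 dpf; DMSO baseline.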
# [8] = system: TTR (gene 7276); experiment: CCTE_GLTED_hTTR_0.125uM: CCTE's human Transthyretin (hTTR) Inhibition Assay, with 0.125uM TTR, Great Lakes Toxicology and Ecology Division (GLTED) Lab (AID 2284431; active = hit-call score of the fitted dose curve at least 0.9, where 1 is the maximum; inactive = score below 0.9;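 also: hits lower the fluorescence signal relative to DMSO baseline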)
# How it was run: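 TTR at 0.125uM incubated 2 h with test chemical; displacement of bound ANSA read by fluorescence (ex 380, em 475). Activity is signal loss versus DMSO baseline.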
# [9] = system: SRY-box transcription factor 17 (SOX17) Protein Expression, Deisenroth Lab, SOX17 (gene 64321); experiment: CCTE_Deisenroth_DEVTOX-GLR_legacy_Sox17: (Legacy) CCTE's DevTox GLR-Endo Assay Evaluation of SRY-box transcription factor 17 (SOX17) Protein Expression, Deisenroth Lab (AID 2284341; active = hit-call score of the fitted dose curve at least 0.9, where 1 is the maximum; inactive = score below 0.9); conditions: actives raise or lower the signal
# How it was run: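 RUES2-GLR human pluripotent cells differentiated toward endoderm for 48 h, dosed twice at 24 h intervals (1 nM–200 uM, 10 points). Imaging gives % SOX17+ cells (intensity >5x BMAD above pluripotent control median); bidirectional fit versus 0.2% DMSO.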
# [10] = system: SRY-box transcription factor 2 (SOX2) Protein Expression, Deisenroth Lab, SOX2 (gene 6657); experiment: CCTE_Deisenroth_DEVTOX-GLR_legacy_Sox2: (Legacy) CCTE's DevTox GLR-Endo Assay Evaluation of SRY-box transcription factor 2 (SOX2) Protein Expression, Deisenroth Lab (AID 2284346; active = hit-call score of the fitted dose curve at least 0.9, where 1 is the maximum; inactive = score below 0.9)
# How it was run: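 Two exposures, 24 h apart, during 48 h defined-media differentiation of seeded RUES2-GLR cells; nuclei-stained cells imaged. Sox2 positivity called at 5x BMAD above endoderm control median, DMSO median subtracted.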
# [11] = system: SRY-box transcription factor 17 (SOX17) Protein Expression, Deisenroth Lab, SOX17 (gene 64321); experiment: CCTE_Deisenroth_DEVTOX-GLR_Endo_SOX17: CCTE's DevTox GLR-Endo Assay Evaluation of SRY-box transcription factor 17 (SOX17) Protein Expression, Deisenroth Lab (AID 2284413; active = hit-call score of the fitted dose curve at least 0.9, where 1 is the maximum; inactive = score below 0.9)
# How it was run: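 Fluorescent microscopy of a SOX17 reporter in RUES2-GLR pluripotent cells scored endoderm differentiation after 48 h and two 24-h-spaced exposures. Values are percent change in SOX17+ population against 0.2% DMSO, n=4 experimental replicates.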
# [12] = system: Brachyury (BRA) Protein Expression, TBXT (gene 6862); experiment: CCTE_Deisenroth_DEVTOX-GLR_Endo_BRA: CCTE's DevTox GLR-Endo Assay Evaluation of Brachyury (BRA) Protein Expression, Deisenroth Lab (AID 2284417; active = hit-call score of the fitted dose curve at least 0.9, where 1 is the maximum; inactive = score below 0.9)
# How it was run: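 RUES2-GLR pluripotent cells differentiated 48 h with two chemical exposures 24 h apart, 10-point range 1 nM - 200 uM. Percentage of BRA+ cells per total count by high-content imaging, minus 0.2% DMSO control.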
# [13] = CCTE_Deisenroth_DEVTOX-GLR_Endo_CellCount: Viability Assessment in CCTE's DevTox GLR-Endo Assay, Deisenroth Lab (AID 2284420; active = hit-call score of the fitted dose curve at least 0.9, where 1 is the maximum; inactive = score below 0.9)
# How it was run: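 Percent change in nuclear-stain cell counts versus 0.2% DMSO, from high-content imaging over 5 fields per well. Over a 48 h endoderm differentiation, RUES2-GLR cells received two doses 24 h apart across a 1 nM–200 uM series, with n=4.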
# [14] = system: SRY-box transcription factor 17 (SOX17) Protein Expression, Deisenroth Lab, SOX17 (gene 64321); experiment: CCTE_Deisenroth_DEVTOX-GLR_Pluri_SOX17: CCTE's DevTox GLR-Pluri Assay Evaluation of SRY-box transcription factor 17 (SOX17) Protein Expression, Deisenroth Lab (AID 2284427)
# How it was run: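 The endpoint is SOX17+ cells as a fraction of cell count, corrected for the 0.2% DMSO control and obtained by high-content fluorescence imaging of fixed cells. Cells were RUES2-GLR under a 48-hour endoderm differentiation, dosed twice at 24-hour intervals over 1 nM–200 uM.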
# [15] = system: SRY-box transcription factor 2 (SOX2) Protein Expression, Deisenroth Lab, SOX2 (gene 6657); experiment: CCTE_Deisenroth_DEVTOX-GLR_Pluri_SOX2: CCTE's DevTox GLR-Pluri Assay Evaluation of SRY-box transcription factor 2 (SOX2) Protein Expression, Deisenroth Lab (AID 2284428; active = hit-call score of the fitted dose curve at least 0.9, where 1 is the maximum; inactive = score below 0.9)
# How it was run: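 Percent SOX2+ cells (SOX2+ count per total cells, fluorescent imaging) in RUES2-GLR human pluripotent line, expressed relative to 0.2% DMSO. Compounds dosed twice at 24 h intervals during 48 h, 1 nM - 200 uM, 10 concentrations.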
# [16] = system: Brachyury (BRA) Protein Expression, Deisenroth Lab, TBXT (gene 6862); experiment: CCTE_Deisenroth_DEVTOX-GLR_Pluri_BRA: CCTE's DevTox GLR-Pluri Assay Evaluation of Brachyury (BRA) Protein Expression, Deisenroth Lab (AID 2284429)
# How it was run: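 Mesoderm readout after 48 h differentiation of human RUES2-GLR cells, dosed twice (24-h intervals) at 1 nM - 200 uM. BRA+ frequency from fluorescence imaging of fixed, nuclear-stained cells, DMSO-corrected.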
# [17] = CCTE_Deisenroth_DEVTOX-GLR_Pluri_CellCount: Viability Assessment in CCTE's DevTox GLR-Pluri Assay Evaluation of Total Cell Counts, Deisenroth Lab (AID 2284430; active = hit-call score of the fitted dose curve at least 0.9, where 1 is the maximum; inactive = score below 0.9)
# How it was run: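 Cytotoxicity readout: fluorescent nuclei counts by high-content imaging, expressed as percent change relative to 0.2% DMSO. Human RUES2-GLR pluripotent line differentiated 48 h, dosed twice at 24-h intervals across 1 nM - 200 uM (10 points).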
# [18] = VALA_TUBHUV_Agonist_TubuleLength: VALA Sciences human Umbilical Vein Endothelial Tubule Formation (TUBHUV) Agonism Assay (AID 2284337)
# How it was run: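 Tubule length quantified by CD31 immunofluorescence imaging after fixation. HUVEC-HDF co-cultures (1:3) pre-grown 3 days with 10 ng/ml VEGF, then dosed 3 days in VEGF medium; 0.1 % DMSO vehicle baseline.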
# [19] = VALA_TUBIPS_Agonist_CellCount: Viability Assessment in the VALA Sciences human iPS-derived Endothelial Tubule Formation (TUBIPS) Agonism Assay (AID 2284338)
# Experimental: VALA_TUBIPS_Agonist is a cell-based, multiplexed assay that uses human iPS-derived endothelial cells (iPSC). Measurements were taken 72 hours after chemical dosing in a 96-well plate.VALA_TUBIPS_Agonist_CellCount is the one of two assay components measured from the VALA_TUBIPS_Agonist assay. It is designed to make measurements of viability, a form of viability reporter, as detected with fluorescence intensity signals by HCS Fluorescent Imaging technology. Data from the assay component VALA_TUBIPS_Agonist_CellCount was analyzed at the endpoint, VALA_TUBIPS_Agonist_CellCount, in the positive analysis fitting direction relative to DMSO as the negative control and baseline of activity. Using a type of viability reporter, loss-of-signal activity can be used to understand viability. To generalize the intended target to other relatable targets, this assay endpoint is annotated to the cell cycle intended target family, where the subfamily is cell count.
# […]
smiles,measurement,setting,value
CCN(Cc1c(F)cccc1Cl)c1c([N+](=O)[O-])cc(C(F)(F)F)cc1[N+](=O)[O-],AC50,[1],0.62 µM (active)
CCN(CC)C(=O)c1cccc(C)c1,outcome,[2],inactive
same,outcome,[3],inactive
C=CCOC(Cn1ccnc1)c1ccc(Cl)cc1Cl (stereo unspecified),AC50,[4],0.447 µM (active)
same,AC50,[5],1.87 µM (active)
same,AC50,[6],84.6 µM (active)
O=C(c1ccccc1)C1CCCCC1,AC50,[1],50 µM (active)
COC(=O)CSc1cc(N=c2sc(=O)n3n2CCCC3)c(F)cc1Cl,AC50,[1],25.9 µM (active)
COCCO,outcome,[7],inactive
CCCN(CCC)C(=O)SCC,outcome,[2],inactive
same,outcome,[3],inactive
CSC(=O)c1cccc2nnsc12,outcome,[3],inactive
C#CCOC(=O)[C@@H](C)Oc1ccc(Oc2ncc(Cl)cc2F)cc1,outcome,[2],inactive
same,AC50,[3],34 µM (active)
O=C(O)C1(C(=O)Nc2ccc(Cl)cc2Cl)CC1,AC50,[1],66 µM (active)
same,AC50,[8],8.06 µM (active)
CCCCC(CC)COC(=O)c1ccccc1C(=O)O (stereo unspecified),AC50,[9],100 µM (active)
same,AC50,[1],18.3 µM (active)
same,outcome,[10],inactive
same,AC50,[11],100 µM (active)
same,AC50,[12],160 µM (active)
same,AC50,[13],109 µM (active)
same,AC50,[14],100 µM (active)
same,AC50,[15],100 µM (active)
same,AC50,[16],70.4 µM (active)
same,outcome,[17],inactive
same,AC50,[8],1.44 µM (active)
CCCN(CCC)c1c([N+](=O)[O-])cc(C(F)(F)F)c(N)c1[N+](=O)[O-],AC50,[1],0.322 µM (active)
same,AC50,[8],0.348 µM (active)
CC(C)CCCCCCc1ccc(O)cc1,outcome,[18],inactive
same,outcome,[19],inactive
same,AC50,[1],5.2 µM (active)
same,AC50,[8],1.87 µM (active)
CCC(C)OC(=O)N1CCCCC1CCO (stereo unspecified),outcome,[7],inactive
O=C(Nc1ccc([N+](=O)[O-])cc1Cl)c1cc(Cl)ccc1O,outcome,[1],inactive
same,AC50,[8],0.633 µM (active)
